In PubChem BioAssay (EPA / NIEHS):
Calls of active or inactive are those of the source. The calls were made as follows: active = hit-call score of the fitted dose curve at least 0.9, where 1 is the maximum; inactive = score below 0.9.

Test: CCTE_Shafer_MEA_acute_spike_number: CCTE's Neural Acute Assay for Total Number of Spikes, Shafer Lab (AID 2284008);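 as to AC50: curve fitted for decrease in spike count so AC50 reflects inhibitors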
Procedure, shortened: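 Total spike count from 40 min recordings before and during compound exposure (0.03-40 uM), given as per-well percent change. Cortical cultures from rat, DIV 13 or 15, 37 C; adaptive detection threshold 8x rms noise.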

| Compound | AC50 | outcome |
| --- | --- | --- |
| CCOc1cc(C(C)(C)C)ccc1C1COC(c2c(F)cccc2F)=N1 (configuration not stated) | 3.32 µM (active) |  |
| CNC(=O)Oc1cccc2ccccc12 |  | inactive |
| CCOc1nc(F)cc2nc(S(=O)(=O)Nc3c(Cl)cccc3Cl)nn12 |  | inactive |
| C=C(C)CN(CC)c1c([N+](=O)[O-])cc(C(F)(F)F)cc1[N+](=O)[O-] | 31.9 µM (active) |  |
| CCCN(CC)CC1COC2(CCC(C(C)(C)C)CC2)O1 (configuration not stated) |  | inactive |
| CC(C)C1(C)N=C(c2ncccc2C(=O)O)NC1=O (configuration not stated) |  | inactive |
| Cc1nc(N(C)C)nc(OC(=O)N(C)C)c1C |  | inactive |
| N#CN=C1SCCN1Cc1ccc(Cl)nc1 |  | inactive |
| CCCC(=NOCC)C1=C(O)CC(CC(C)SCC)CC1=O (configuration not stated) | 11.1 µM (active) |  |
| CCOC(=O)C(C)OC(=O)c1cc(Oc2ccc(C(F)(F)F)cc2Cl)ccc1[N+](=O)[O-] (configuration not stated) | 5.49 µM (active) |  |

Test: CCTE_Shafer_MEA_acute_firing_rate_mean: CCTE's Neural Acute Assay for Mean Firing Rate, Shafer Lab (AID 2284009);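 also: analyzed for loss of signal so actives lower firing rate relative to DMSO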
Procedure, shortened: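 Percent change in well-mean firing rate was derived from extracellular spikes detected at 8x rms noise (300-5000 Hz band-pass) before and after a 40-min compound exposure. Cultures were primary rat cortical neurons, tested at 0.03-40 uM.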

| Compound | AC50 | outcome |
| --- | --- | --- |
| CCOc1cc(C(C)(C)C)ccc1C1COC(c2c(F)cccc2F)=N1 (configuration not stated) | 3.32 µM (active) |  |
| CNC(=O)Oc1cccc2ccccc12 |  | inactive |
| CCOc1nc(F)cc2nc(S(=O)(=O)Nc3c(Cl)cccc3Cl)nn12 |  | inactive |
| C=C(C)CN(CC)c1c([N+](=O)[O-])cc(C(F)(F)F)cc1[N+](=O)[O-] | 31.9 µM (active) |  |
| CCCN(CC)CC1COC2(CCC(C(C)(C)C)CC2)O1 (configuration not stated) |  | inactive |
| CC(C)C1(C)N=C(c2ncccc2C(=O)O)NC1=O (configuration not stated) |  | inactive |
| Cc1nc(N(C)C)nc(OC(=O)N(C)C)c1C |  | inactive |
| N#CN=C1SCCN1Cc1ccc(Cl)nc1 |  | inactive |
| CCCC(=NOCC)C1=C(O)CC(CC(C)SCC)CC1=O (configuration not stated) | 11.1 µM (active) |  |
| CCOC(=O)C(C)OC(=O)c1cc(Oc2ccc(C(F)(F)F)cc2Cl)ccc1[N+](=O)[O-] (configuration not stated) | 5.46 µM (active) |  |

Test: CCTE_Harrill_HTTr_Viability_MCF7: CCTE's 6-hour Cell Viability Assessment for the High-Throughput Transcriptomics (HTTr) Platform, in MCF-7 cells cultured in DMEM + 10% fetal bovine serum, Harrill Lab (AID 2284010)
Procedure, shortened: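 Cells were dosed with chemicals in an eight-point dilution series, imaged 6 hours later for propidium iodide uptake, and the endpoint was analyzed by bidirectional fitting against DMSO as negative control.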

| Compound | outcome |
| --- | --- |
| COc1cc(OC)nc(NC(=O)NS(=O)(=O)c2ncccc2OCC(F)(F)F)n1 | inactive |
| CCOc1nc(C(Cl)(Cl)Cl)ns1 | inactive |
| CN=C=S | inactive |
| CCOc1cc(C(C)(C)C)ccc1C1COC(c2c(F)cccc2F)=N1 (configuration not stated) | inactive |
| COP(=S)(OC)Oc1ccc([N+](=O)[O-])c(C)c1 | inactive |
| COC(=O)NC(=S)Nc1ccccc1NC(=S)NC(=O)OC | inactive |
| CNC(=O)Oc1cccc2ccccc12 | inactive |
| CC(C)Nc1nc(Cl)nc(NC(C)C)n1 | inactive |
| CCNC(=O)NC(=O)C(C#N)=NOC | inactive |
| CC1(C)CON(Cc2ccccc2Cl)C1=O | inactive |
| COP(=O)(OC)O/C(C)=C/C(=O)N(C)C | inactive |
| Cc1cc(C)nc(Nc2ccccc2)n1 | inactive |
| O=P(O)(O)CCCl | inactive |
| CCOc1nc(F)cc2nc(S(=O)(=O)Nc3c(Cl)cccc3Cl)nn12 | inactive |
| N#Cc1c(Cl)cccc1Cl | inactive |
| CNC(=O)N(C)c1nnc(C(C)(C)C)s1 | inactive |
| COc1cc(Cl)c(OC)cc1Cl | inactive |
| O=c1n(Cl)c(=O)n(Cl)c(=O)n1Cl | inactive |

| Compound | outcome |
| --- | --- |
| C=C(C)CN(CC)c1c([N+](=O)[O-])cc(C(F)(F)F)cc1[N+](=O)[O-] | inactive |
| Nc1cnn(-c2ccccc2)c(=O)c1Cl | inactive |
| CCCN(CC)CC1COC2(CCC(C(C)(C)C)CC2)O1 (configuration not stated) | inactive |
| CSC(=O)c1c(C(F)F)nc(C(F)(F)F)c(C(=O)SC)c1CC(C)C | inactive |
| COC(=O)NS(=O)(=O)c1ccc(N)cc1 | inactive |
| O=C(O)c1c(Cl)ccc2cc(Cl)cnc12 | inactive |
| C=CCOC(=O)C(C)(C)OC(=O)c1cc(-n2c(=O)cc(C(F)(F)F)n(C)c2=O)ccc1Cl | inactive |
| CC(C)C1(C)N=C(c2ncccc2C(=O)O)NC1=O (configuration not stated) | inactive |
| CC(C)NC(=O)N1CC(=O)N(c2cc(Cl)cc(Cl)c2)C1=O | inactive |
| CS(=O)(=O)c1cc(C(F)(F)F)ccc1C(=O)c1cnoc1C1CC1 | inactive |
| Cc1nc(N(C)C)nc(OC(=O)N(C)C)c1C | inactive |
| N#CN=C1SCCN1Cc1ccc(Cl)nc1 | inactive |
| CC(C)Oc1cccc(NC(=O)c2ccccc2C(F)(F)F)c1 | inactive |
| CCC(C)n1c(=O)[nH]c(C)c(Br)c1=O (configuration not stated) | inactive |
| Nc1c(Cl)c(Cl)nc(C(=O)O)c1Cl | inactive |
| CCCC(=NOCC)C1=C(O)CC(CC(C)SCC)CC1=O (configuration not stated) | inactive |
| CCOC(=O)C(C)OC(=O)c1cc(Oc2ccc(C(F)(F)F)cc2Cl)ccc1[N+](=O)[O-] (configuration not stated) | inactive |
| CS(=O)(=O)c1ccc(C(=O)C2C(=O)CCCC2=O)c([N+](=O)[O-])c1 | inactive |

Test: CCTE_Harrill_HTTr_Apoptosis_MCF7: CCTE's 6-hour Apoptosis Assessment for the High-Throughput Transcriptomics (HTTr) Platform, in MCF-7 cells cultured in DMEM + 10% fetal bovine serum, Harrill Lab (AID 2284011)
Procedure, shortened: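 High-content imaging of CellEvent Caspase 3/7 Green signal follows a six-hour exposure, with eight concentrations per chemical. MCF-7 cells grown in DMEM plus 10% fetal bovine serum; activity fitted in both directions against DMSO.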

| Compound | outcome |
| --- | --- |
| COc1cc(OC)nc(NC(=O)NS(=O)(=O)c2ncccc2OCC(F)(F)F)n1 | inactive |
| CCOc1nc(C(Cl)(Cl)Cl)ns1 | inactive |
| CN=C=S | inactive |
| CCOc1cc(C(C)(C)C)ccc1C1COC(c2c(F)cccc2F)=N1 (configuration not stated) | inactive |
| COP(=S)(OC)Oc1ccc([N+](=O)[O-])c(C)c1 | inactive |
| COC(=O)NC(=S)Nc1ccccc1NC(=S)NC(=O)OC | inactive |
| CNC(=O)Oc1cccc2ccccc12 | inactive |
| CC(C)Nc1nc(Cl)nc(NC(C)C)n1 | inactive |
| CCNC(=O)NC(=O)C(C#N)=NOC | inactive |
| CC1(C)CON(Cc2ccccc2Cl)C1=O | inactive |
| COP(=O)(OC)O/C(C)=C/C(=O)N(C)C | inactive |
| Cc1cc(C)nc(Nc2ccccc2)n1 | inactive |
| O=P(O)(O)CCCl | inactive |
| CCOc1nc(F)cc2nc(S(=O)(=O)Nc3c(Cl)cccc3Cl)nn12 | inactive |
| N#Cc1c(Cl)cccc1Cl | inactive |
| CNC(=O)N(C)c1nnc(C(C)(C)C)s1 | inactive |
| COc1cc(Cl)c(OC)cc1Cl | inactive |
| O=c1n(Cl)c(=O)n(Cl)c(=O)n1Cl | inactive |

| Compound | outcome |
| --- | --- |
| C=C(C)CN(CC)c1c([N+](=O)[O-])cc(C(F)(F)F)cc1[N+](=O)[O-] | inactive |
| Nc1cnn(-c2ccccc2)c(=O)c1Cl | inactive |
| CCCN(CC)CC1COC2(CCC(C(C)(C)C)CC2)O1 (configuration not stated) | inactive |
| CSC(=O)c1c(C(F)F)nc(C(F)(F)F)c(C(=O)SC)c1CC(C)C | inactive |
| COC(=O)NS(=O)(=O)c1ccc(N)cc1 | inactive |
| O=C(O)c1c(Cl)ccc2cc(Cl)cnc12 | inactive |
| C=CCOC(=O)C(C)(C)OC(=O)c1cc(-n2c(=O)cc(C(F)(F)F)n(C)c2=O)ccc1Cl | inactive |
| CC(C)C1(C)N=C(c2ncccc2C(=O)O)NC1=O (configuration not stated) | inactive |
| CC(C)NC(=O)N1CC(=O)N(c2cc(Cl)cc(Cl)c2)C1=O | inactive |
| CS(=O)(=O)c1cc(C(F)(F)F)ccc1C(=O)c1cnoc1C1CC1 | inactive |
| Cc1nc(N(C)C)nc(OC(=O)N(C)C)c1C | inactive |
| N#CN=C1SCCN1Cc1ccc(Cl)nc1 | inactive |
| CC(C)Oc1cccc(NC(=O)c2ccccc2C(F)(F)F)c1 | inactive |
| CCC(C)n1c(=O)[nH]c(C)c(Br)c1=O (configuration not stated) | inactive |
| Nc1c(Cl)c(Cl)nc(C(=O)O)c1Cl | inactive |
| CCCC(=NOCC)C1=C(O)CC(CC(C)SCC)CC1=O (configuration not stated) | inactive |
| CCOC(=O)C(C)OC(=O)c1cc(Oc2ccc(C(F)(F)F)cc2Cl)ccc1[N+](=O)[O-] (configuration not stated) | inactive |
| CS(=O)(=O)c1ccc(C(=O)C2C(=O)CCCC2=O)c([N+](=O)[O-])c1 | inactive |
